ClpP mod: qHTS Assay for Activators of ClpP; ATP-dependent Clp protease proteolytic subunit (Bacillus subtilis (strain 168)), P80244; purified B. subtilis ClpP, FRET peptide cleavage, 20 min; Potency, µM (highest dose often 57.5 µM), for inactives: top-dose activity change, negative = active; actives 1.9% (n = 340,000); active means well fitted falling curve with a large enough effect; inconclusive means small, poorly fitted or top-dose-only effect; inactive means no such curve, though single readings can be large or run the other way; further: the source files actives as falling curves though it sought activators and does not explain the sign; nearly all actives have a fitted effect of over 65% in size
Target sequence (P80244 whole entry, looked up): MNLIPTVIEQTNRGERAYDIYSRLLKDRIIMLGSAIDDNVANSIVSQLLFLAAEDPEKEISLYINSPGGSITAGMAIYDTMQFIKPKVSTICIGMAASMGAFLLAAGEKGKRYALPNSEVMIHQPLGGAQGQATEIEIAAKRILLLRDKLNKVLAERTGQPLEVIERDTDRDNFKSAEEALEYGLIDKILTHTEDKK
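ClpP 10 microg/mL final, pH 8 Tris/KCl buffer with BSA, glycerol, Tween-20; compound pinned in; FRET-FV substrate; RT 20 min; Ex320/Em430; ΔFRET vs ADEP 5.8 microM, DMSO, no enzyme.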
DT40 TDP1 CPT: growth inhibition of DT40 Tdp1-/-;hTDP1 cells with camptothecin (screen for TDP1 inhibitors); chicken DT40 Tdp1-/-;hTDP1 cells + 20 nM CPT, ATP luminescence, 48 h; Potency, µM (series often up to 46.2 µM), for inactives: at the highest dose activity change, negative = growth inhibition, usual class: inhibitors; actives 12% (n = 420,000); further: on the % scale 0 is the no-effect control and ±100 the full control effect; nearly all actives have a fitted effect of over 55% in size
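Cell growth measured by CellTiter-Glo luminescence after a minimum 48 h, 37 C compound exposure with 20 nM CPT in Tdp1-knockout DT40 cells stably expressing hTDP1, seeded 400/well; qHTS titration format.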
DT40 TDP1 no CPT: qHTS for Inhibitors of human tyrosyl-DNA phosphodiesterase 1 (TDP1): qHTS in cells in absence of CPT. DT40 Tdp1-/- hTDP1 cells, no CPT, ATP luminescence, 48 h. Potency, µM (top dose mostly 46.2 µM), for inactives: at the highest dose activity change, negative = growth inhibition, most hits filed as inhibitors. actives 15% (n = 420,000). AID 686978, 2013; further: on the % scale 0 is the no-effect control and ±100 the full control effect; nearly all actives have a fitted effect of over 55% in size
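Luminescent ATP content (CellTiter-Glo) served as the growth readout. Knockout chicken DT40 cells expressing human TDP1 were exposed to compounds without camptothecin for a minimum 48 hr at 37 °C.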
TDP1 block: TDP1 (human) enzyme inhibition. AID 485290. Potency, µM (highest dose often 130 µM), for inactives: top-dose activity change, negative = inhibition, actives largely listed as inhibitors. actives 0.28% (n = 350,000). recombinant TDP1, AlphaScreen DNA substrate cleavage; further: on the % scale 0 is the no-effect control and ±100 the full control effect; nearly all actives have a fitted effect of over 40% in size
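AlphaScreen read-out: signal falls as enzyme removes the 3' tyrosine-FITC from a 5'-biotinylated DNA oligo (15 nM, 5 min, RT). Enzyme was E. coli-made recombinant Tdp1 at 1 nM, exposed to compound for 15 min beforehand; beads 10 ug/ml, 10 min.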
* hit, by the source's call; ? = inconclusive; . = no result given; [ ] = remark or other dose. Only some compounds are listed: those with a hit (about 17% of all), similar ones and a draw of the others. Unless noted, the call rests on the fitted dose curve; in most records, active means well fitted curve in the direction sought with a large enough effect; inconclusive means small, poorly fitted or top-dose-only effect, or another doubt; inactive means no such curve, though single readings can be large; an effect the other way counts as inactive or inconclusive. Potency means the concentration at half of the fitted maximal effect.

SMILES	ClpP mod	DT40 TDP1 CPT	DT40 TDP1 no CPT	TDP1 block
CCCCc1ccc(NC(=S)N2CCCC2)cc1	-2%	12µM*	15µM*	3%
CCCN1C(=O)c2ccccc2NC1c1ccc(OC)c(CSc2ccccn2)c1 (configuration not stated)	-2%	-23%	?	4%
CC(=O)NC(c1ccccc1)c1nc(-c2cccc(CO)c2)cs1 (configuration not stated)	1%	-19%	-10%	.
Fc1ccc2[nH]c3c(NCc4ccccc4)ncnc3c2c1	1%	5.2µM*	5.2µM*	.
Cc1ccc(-c2cc3cccc[n+]3cc2-c2ccc(C)cc2)cc1	2.8µM*	0.65µM*	1.2µM*	11%
N#Cc1ccc(NC(=S)NC(=O)C2CCCCC2)cc1	-3%	?	?	-2%
Cc1c(C(=O)OC(C)C(C)C[N+](C)(C)C)oc2ccccc12 (configuration not stated)	28µM*	?	?	1%
COc1ccc(CCNC(=S)Nc2ccc(C(C)C)cc2)cc1	-4%	?	18µM*	-3%
CCOc1ccc(-n2c(C)c3c(C)nnc(C)c3c2C)cc1	-12%	2.9µM*	2.1µM*	.
CCn1cc(C(=O)O)c(=O)c2cc(F)c(N3CCN(C(=S)NC(=O)c4ccc(F)c(F)c4)CC3)cc21	4%	?	?	-4%
Cc1ccc(CNC(=O)c2cc3ccc4cccnc4c3[nH]2)cc1	96%	?	?	4%
O=C(c1cccc(F)c1)N1CCN(S(=O)(=O)Cc2ccccc2)CC1	0%	-4%	13%	2%
COc1ccc(NC(=O)C2CCCN2C(=O)OC(C)(C)C)cc1 (configuration not stated)	.	-6%	-4%	5%
CCOc1ccc2nc(N3C(=O)/C(=C/c4ccc(Cl)cc4)NC3=S)sc2c1	1%	?	10µM*	7%
Cc1cccc(Nc2ncnc3c2cnn3C)c1C	2%	-25%	?	10%
Cc1ccc(S(=O)(=O)NCCc2nnc(SCc3cccnc3)n2C)cc1	.	-2%	-4%	15%
N=c1c2c(ncn1Cc1ccco1)Oc1c(ccc3ccccc13)C2c1ccccc1 (configuration not stated)	-3%	?	?	7%
COc1cc(/C=C/C(=O)N(C)CC(=O)Nc2ccccc2SC)cc(OC)c1OC	-23%	?	?	1%
C=Cc1ccc(Cn2c(C)c(C(=O)NCc3ccc4c(c3)OCCO4)sc2=O)cc1	-2%	?	10µM*	.
COc1ccc(C2(CNC(=O)c3cccc([N+](=O)[O-])c3)CCOCC2)cc1OC	-1%	?	?	2%
CN(C(=O)Cn1cnc2onc(-c3ccc(F)cc3)c2c1=O)c1ccccc1Cl	-1%	21µM*	?	5%
COc1cccc(OC)c1C(=O)N1CCN(Cc2c[nH]c3ccccc23)CC1	0%	-28%	-28%	.
Cn1c(-c2cccc([N+](=O)[O-])c2)cnc1NCc1cccc(F)c1	0%	?	21µM*	.
COCCNC(=O)CN1C(=O)/C(=C/c2ccccc2)Oc2ccc(C(C)(C)C)cc21	4%	?	?	.
CCN(CC)CCCNC(=S)N1CCN(c2nc(-c3ccccc3)cs2)CC1	.	?	18µM*	8%
SMILES	ClpP mod	DT40 TDP1 CPT	DT40 TDP1 no CPT	TDP1 block
Cc1cccc(N2CCN(C(=O)Cn3nc(C)c4sc5ccccc5c4c3=O)CC2C)c1 (configuration not stated)	-2%	?	?	14%
O=C1NC2(Nc3ccccc31)C(=O)Nc1ccccc12 (configuration not stated)	?	-25%	?	-1%
COc1ccc2nc3n(c(=O)c2c1)-c1cc(Cl)ccc1C(=O)NC3Cc1ccccc1 (configuration not stated)	.	.	.	-1%
O=C(c1cc2ccccc2[nH]1)c1cc2cc(O)ccc2[nH]1	-1%	?	16µM*	.
CC(C)OCCCNC(=O)C(=O)Nc1c2c(nn1-c1ccccc1)CS(=O)(=O)C2	1%	-5%	-16%	10%
CC(C)C(Nc1ncnc2c1oc1ccccc12)C(=O)O (configuration not stated)	.	16%	2%	.
Cn1cc(S(=O)(=O)N2CCCCCC2)cc1C(=O)N1CCN(c2cccc(C(F)(F)F)c2)CC1	-3%	16µM*	23µM*	5%
Cc1ccc(OCCSCc2nnc(NC(=O)Nc3cccc(Cl)c3)s2)cc1	8%	4.6µM*	4.6µM*	3%
CCN(C(=O)COC(=O)/C=C/c1ccc(OC)c(OC)c1)c1c(N)n(Cc2ccccc2)c(=O)[nH]c1=O	-17%	-13%	7%	.
CC(=O)O[C@]1(C(C)=O)CCC2C3C=C(C)C4=CC(=O)CC[C@]4(C)C3CC[C@@]21C (some centres not stated)	1%	23µM*	16µM*	.
COc1ccc(OC)c(Nc2cc(C)nc3ccccc23)c1	-1%	18µM*	18µM*	5%
COCCNc1nc(-c2ccc(C(=O)N(C)C)cc2)nc2ccccc12	.	-17%	-29%	.
COc1ccc(/C=N/c2c(-c3ccc(OC)cc3)nc3n2CCS3)cc1	1%	?	16µM*	-2%
COCc1nnc(NC(=O)c2ccc(S(=O)(=O)N3CCCc4ccccc43)cc2)o1	.	23µM*	?	9%
C=CCn1c(=O)c2ccccc2n2c(SC(C)C(N)=O)nnc12 (configuration not stated)	.	24%	1%	.
N#Cc1c(N)nc(Sc2ccc(Cl)cc2)c(C#N)c1-c1ccccc1Cl	0%	16µM*	15µM*	3%
Cc1ccc(CN2C(=O)c3oc4ccc(C)cc4c(=O)c3C2c2ccc(O)cc2)cc1 (configuration not stated)	-1%	16µM*	?	3%
O=C(Nc1ccccc1N1CCN(C(=O)c2ccc(Cl)cc2)CC1)c1ccc2c(c1)OCO2	-9%	-54%	-45%	0%
COc1cc(C(=O)Nc2ccc(-c3nc4ccccc4o3)c(O)c2)cc(OC)c1OC	-1%	6%	-13%	-2%[12.3 µM]
O=C(Cn1nnc(-c2cc(Cl)ccc2-n2cnnn2)n1)N1CCCc2ccccc21	-3%	?	21µM*	5%
COc1ccc(-[n+]2c(C)cc(/C=C3\Sc4ccccc4N3C)cc2C)cc1	2%	0.015µM*	0.0073µM*	5%
O=C1CCCc2cc(S(=O)(=O)N3CCCC(C(=O)NCc4ccc(Cl)cc4)C3)ccc2N1 (configuration not stated)	0%	.	.	-2%

Assay outcomes: PubChem, National Center for Advancing Translational Sciences (NCATS)
